This is an account of results in PubChem BioAssay (EPA / NIEHS).

The source made the active and inactive calls. Rule for the calls: active = hit-call score of the fitted dose curve at least 0.9, where 1 is the maximum; inactive = score below 0.9.

As a reminder, the AC50 is the concentration giving half of the maximal activity seen.

The experiment in a line: ATG_TCF_b_cat_CIS: Attagene CIS-FACTORIAL HepG2 Assay for human T-Cell-Factor with beta-catenin (TCF/b-cat) (AID 2282965). To be noted: HepG2 TCF/beta-catenin cis-reporter transcription, actives raise or lower the signal. Here is the method: ATG_CIS is a cell-based, multiplexed-readout assay that uses HepG2, a human liver cell line, with measurements taken at 24 hours after chemical dosing in a 24-well plate.ATG_TCF_b_cat_CIS is one of 52 assay component(s) measured or calculated from the ATG_CIS assay. It is designed to make measurements of mRNA induction, a form of inducible reporter, as detected with fluorescence intensity signals by Reverse transcription polymerase chain reaction (RT-PCR) and Capillary electrophoresis technology.Data from the assay component ATG_TCF_b_cat_CIS was analyzed into 1 assay endpoint. This assay endpoint, ATG_TCF_b_cat_CIS, was analyzed with bidirectional fitting relative to DMSO as the negative control and baseline of activity. Using a type of inducible reporter, measures of mRNA for gain or loss-of-signal activity can be used to understand the reporter gene at the transcription factor-level as they relate to the gene TCF7 and TCF7L2 and LEF1 and TCF7L1. Furthermore, this assay endpoint can be referred to as a primary readout, because this assay has produced multiple assay endpoints where this one serves a reporter gene function. To generalize the intended target to other relatable targets, this assay endpoint is annotated to the dna binding intended target family, where the subfamily is HMG box protein.
Human liver HepG2 cells are transiently transfected with multiple reporter transcription units (MRTUs) in 6-well plates using FuGene 6 reagent (Roche; 3 ml FuGene/1 mg DNA). The MRTU constructs are regulated by a cis-regulating element (promoter). […] A major difference between the CIS and TRANS system is that in CIS activities of endogenous TFs are measured, whereas the TRANS assay evaluates changes in activities of exogenous, chimeric NR-Gal4 proteins. […] At the end of 24 hour incubation, total RNA was isolated using TriZol reagent (Invitrogen). The isolated RNA is then reverse-transcribed using oligo(dT) primer and Mo-MLV reverse transcriptase (Invitrogen) with DNAse I (Ambion) treatment for 30 min. The one-tenth of the produced cDNA was amplified by PCR using Taq DNA polymerase (Invitrogen) and two reporter sequence-specific primers. The PCR products were fluorescently labeled by primer extension with 6-arboxyfluorescein (6-FAM) 5'-labeled reporter sequence-specific primer (2 min at 95 C, 20 s at 68 C and 10 min at 72 C) and these products were digested with 5U of HpaI (New England Biolabs) for 2h at 37 C. The fragments were purified using Qiaquick PCR columns (Qiagen), analyzed on an ABI 3130xL genetic analyzer (Applied Biosystems) with peak positions identified by using a set of X-rhodamine (ROX)-labeled MapMarker1000 molecular weight standards (BioVentures). The raw capillary electrophoresis data was processed using Attagraph software (Attagene).
Take `CCCCCCCCCCCSCC(=O)O`: the compound was called inactive.
As to `CCc1nccnc1C`, the outcome was inactive.
Same read-out and setting: for `Cc1ccc(C(C)c2ccc(C)c(C)c2)cc1C` the value was “inactive”; for `C=C(C)[C@H]1CC=C(C)CC1`, “inactive”; for `COCc1c(C(C)C)nc(C(C)C)c(/C=C/[C@@H](O)C[C@@H](O)CC(=O)O)c1-c1ccc(F)cc1`, “inactive”.
Same read-out and setting: for `CCCCCCCCCCCCCCCC(=O)OCC` the value was “inactive”; for `Nc1ccc(Cl)cc1Cl`, “inactive”.
Same read-out and setting: for `C=C[Si](C)(C)O[Si](C)(C)C=C` the value was “inactive”; for `CC(C)=CCC/C(C)=C\C#N`, “inactive”.
`OCCNCc1ccccc1`: the call was inactive.
Same read-out and setting: as for `Cc1cc(C)c(C)c(O)c1`, the entry is “inactive”; as for `NC(=O)NNC(N)=O`, “inactive”; as for `C=C(C)CCO`, “inactive”.
Still for that read-out and setting: as for `CC(=O)OC1C2(C)CCC(C2)C1(C)C` (stereo not given), the entry is “inactive”; as for `O=C(Nc1ccccc1)c1ccccc1O`, “inactive”.
Consider `c1ccc(CNCc2ccccc2)cc1`, for which the result was inactive.
As for `CN(C)c1ccc(N=Nc2ccccc2C(=O)O)cc1`, the half-maximal activity concentration (AC50) is 31.4 µM (active).
For `O=C(O)c1cc(Cl)cc([N+](=O)[O-])c1Cl`, the compound was classed as inactive.
The same measure, in the same setting: for `CCCCC(CC)COCC1CO1` (stereo not given) the value was “inactive”; for `O=C(O)CCCC[C@@H]1SC[C@@H]2NC(=O)N[C@@H]21`, “inactive”; for `NC(=O)N=NC(N)=O`, “inactive”.
Still for that read-out and setting: as for `N#[N+]c1ccc2c(S(=O)(=O)[O-])cccc2c1O`, the entry is “inactive”.
The same measure, in the same setting: as for `COC(=O)c1ccc2cc(C(=O)OC)ccc2c1`, the entry is “inactive”; as for `CC(CC=O)CCCC(C)(C)O` (stereo not given), “inactive”.
In the case of `CN(C)CCCN(C)C`, the result was inactive.
As for `CC(C)CC(O)Cc1ccccc1` (stereo not given), the result was inactive.
On the same count and under the same terms, for `O=c1n(CCO)c(=O)n(CCO)c(=O)n1CCO` the value was “inactive”; for `C=C(C)C(=O)OCC(C)C`, “inactive”.
As to `C=CC(=O)OCC(Br)CBr` (stereo not given), the AC50 was 44.2 µM (active).
Turning to `CCN(CC)c1ccc(C(=O)c2ccccc2C(=O)O)c(O)c1`, the call was inactive.
Same read-out and setting: for `CC(=O)OCc1ccco1` the value was “inactive”; for `CCCCCCCCCCc1ccccc1`, “inactive”.
On to `O=C(O)CCCCCCCCCC(=O)O`, for which the result was inactive.
Regarding `[Cl][Nd]([Cl])[Cl]`, the call was inactive.
Still for that read-out and setting: as for `O=[N+]([O-])c1ccc(CO)cc1`, the entry is “inactive”; as for `CCCCCCCCCCCCCOP(=O)(O)O`, “inactive”.
Regarding `CC(C)(C)C(=O)C=Cc1ccc(Cl)cc1`, the AC50 is 53.8 µM (active).
As to `CCCNC(=O)NS(=O)(=O)c1ccc(Cl)cc1`, the result was inactive.
The same measure, in the same setting: for `CCCCNc1ccc(NCCCC)c2c1C(=O)c1ccccc1C2=O` the value was “inactive”.
The same measure, in the same setting: for `Cc1cc(O)c(Cl)c(C)c1Cl` the value was “inactive”.
